From PubChem BioAssay AID2315 (National Center for Advancing Translational Sciences (NCATS), 2010)
The campaign covered roughly 290,000 compounds. About 27,000 (9.3%) were called active. The sample as a whole holds a higher share of actives than the screen did. Values without a mark were called inactive. Cut-off read from the data, not from the text of the source: active = inhibition mostly above about 28% (no sharp cut-off); inactive = mostly below about 43%.

test: A qHTS for Small Molecule Inhibitors of Shiga Toxin; details: Vero cells, Shiga toxin protein synthesis inhibition reporter; at 38.7 µM, stronger effect = higher value; for inhibition: 0% is about no effect

| Compound | inhibition |
| --- | --- |
| Cc1cc(C)nc(Nc2cc([N+](=O)[O-])ccc2C)n1 | -5.77% |
| CC(C)CCn1cnc2c1c(=O)n(CC(=O)NC(N)=O)c(=O)n2Cc1ccccc1 | 6.66% |
| CCOC(=O)c1ccc(NC(=S)N2CCCC2)cc1 | 8.67% |
| COc1ccc(OC)c(S(=O)(=O)n2c([N+](=O)[O-])cnc2C)c1 | -7.62% |
| O=C1CCC(C(=O)N2CCC(O)(c3ccccc3)CC2)CN1CCc1ccccc1 (configuration not stated) | -9.01% |
| COc1ccc(NC(=O)c2ccc(OC)cc2)cc1 | 105% (active) |
| COc1ccc(NC(=O)CSCc2ccc([N+](=O)[O-])cc2)cc1OC | -3.27% |
| CN(CC(=O)NCc1ccc(Cl)cc1)S(=O)(=O)c1cccs1 | 45.6% |
| O=C(c1cnc(Cl)c(Cl)c1)N1CCN(S(=O)(=O)c2ccc(F)cc2)CC1 | 1.5% |
| C/C(=N\Nc1nncc2ccccc12)c1ccc(Cl)c([N+](=O)[O-])c1 | 59.8% |
| CC1CCCCN1C(=O)Cn1c(=O)oc2cc(S(=O)(=O)N3CCCCC3)ccc21 (configuration not stated) | 12.7% |
| Cc1ccc(NC(=O)[C@H](Cc2ccccc2)NC(=O)C2CCNCC2)cc1 | -0.595% |
| CCOC(CNC(=O)C(=O)NCC(c1ccco1)N1CCN(c2ccc(OC)cc2)CC1)OCC (configuration not stated) | 14.3% |
| Cc1cc(-n2nc(C)cc2C)n2nc(C)c(-c3ccccc3)c2n1 | -5.33% |
| CCOC(=O)c1c(S(=O)(=O)Nc2ccc(CN3CCC(C)CC3)cc2)c(C)n(C)c1C | -3.73% |
| Cc1ccc2c(c1)N(CC(=O)N(Cc1ccccn1)Cc1ccco1)C(=O)C(C(C)C)O2 (configuration not stated) | 33.8% (active) |
| CC(=O)Nc1cccc(-c2nc3ccccc3s2)c1C | 60.4% (active) |
| CC(C)Cn1cnc2c1c(=O)n(CC(=O)NN)c(=O)n2Cc1ccccc1 | -7.02% |
| CCOC(=O)c1ccccc1NC(=O)CSc1nc2ccccc2c(=O)[nH]1 | -5.65% |
| COc1ccc(C(=O)Nc2ccc(CN3CCOCC3)cc2)cc1 | 80.4% (active) |
| Cc1cccc(N2CCN(C(=O)c3cccc(N4C(=O)C5C6C=CC(C6)C5C4=O)c3)CC2)c1C (configuration not stated) | -9.11% |
| Cc1ccc(C)c(N2C(=O)CS/C2=N\NC(=O)c2ccccc2Cl)c1 | -31.2% |
| Cc1ccc(S(=O)(=O)N2CCN=C2SCc2c(F)cccc2Cl)cc1 | -2.63% |

| Compound | inhibition |
| --- | --- |
| O=C(NC1=NCCS1)c1ccc(Cl)s1 | 149% (active) |
| CCNC(=O)CC1C(=O)N(c2ccc(OC)cc2)C(=O)N1CCOC (configuration not stated) | -7.39% |
| CCCCCn1c(=O)[nH]c2cc(C(=O)NCCCN3CCCCC3C)ccc2c1=O (configuration not stated) | -23.9% |
| Cc1cc(/C=C2/C(=N)N3C(=NC2=O)SN=C3S(C)(=O)=O)c(C)n1-c1ccccc1 | 98% (active) |
| CC(=O)Nc1ccc(Oc2ccc3c(c2)C(=O)NC3=O)cc1 | -7.33% |
| COc1ccc(OC)c(NC(=O)Cc2cccs2)c1 | 9.31% |
| Brc1cccc(-c2nnc3n2CCC3)c1 | -4.22% |
| Cc1cc(C(=O)NCCc2ccc(Cl)cc2)c(C)o1 | 87.4% (active) |
| CCOc1ccccc1Nc1ccc2nonc2c1[N+](=O)[O-] | -7.22% |
| C=C1/C(=C\C=C2\CCCC3(C)C2CCC3C(C)/C=C/C(O)C2CC2)CC(O)CC1O (configuration not stated) | -5.18% |
| CN(C)S(=O)(=O)c1ccc2oc(SCC(=O)Nc3ccccc3F)nc2c1 | 113% (active) |
| c1csc(-c2nnc(COc3ncnc4sccc34)o2)c1 | 13.6% |
| Cc1cc(C)n(-c2ccc(NC(=O)C3CCCCN3C(=O)c3cccs3)cc2)n1 (configuration not stated) | 11% |
| Cc1cccc(NC(=O)/C=C/c2ccc3c(c2)OCO3)n1 | 70.2% (active) |
| CCOC(=O)c1ccc(-n2c(CCC(=O)O)ccc2-c2ccccc2)cc1 | 1.31% |
| Cc1cccc(N2CCN(C(C)C(=O)N3CCc4ccccc43)CC2)c1C (configuration not stated) | 12.5% |
| COc1ccc(C(CCN2CCOCC2)c2c(OC)cc(OC)c3c2OC(=O)CC3c2ccc(OC)cc2)cc1 (configuration not stated) | -0.588% |
| CC(C)CNC(=O)C(=O)Nc1ccc(N(C)C)cc1 | 55.1% (active) |
| CCOc1nc(-c2ccc(OC)cc2)ccc1-c1noc(-c2cc(OC)c(OC)c(OC)c2)n1 | 11.8% |
| Cc1csc(=Nc2ccccc2)n1CCO | -5.67% |
| Cc1cc(Br)ccc1NC(=O)c1sc2ncn(CC(=O)N3CCN(c4ccccn4)CC3)c(=O)c2c1C | -6.73% |
| CN(CC1CCCO1)S(=O)(=O)c1ccc(C(=O)Nc2ccc(F)cc2)cc1 (configuration not stated) | 11.9% |
| CC(C)c1nnc(NC(=O)CCC(=O)N2CCN(c3cccc(Cl)c3)CC2)s1 | -4.62% |

| Compound | inhibition |
| --- | --- |
| COc1ccc(NC(=O)c2sc3nc(C)nc(N4CCN(c5ccccn5)CC4)c3c2C)c(OC)c1 | -5.19% |
| N/C(=N\OC(=O)c1cc(-c2ccccc2)nc2ccccc12)c1ccncc1 | 15.3% |
| CCOC(=O)N1CCN(Cc2nc3cc(NC(=O)CC)ccc3n2CC)CC1 | -2.96% |
| COc1ccc(Cl)cc1-n1c(=S)sc2c(=O)n(-c3ccc(F)cc3)c(SCC(=O)O)nc21 | 19.4% |
| CCCCSc1nnc(-c2ccc(NC(=O)CC)cc2)n1C | -10.7% |
| O=C(NC(=O)c1ccccc1)Nc1ccccc1O | 105% (active) |
| Cc1cccc(NC(=S)Nc2ccc3cn[nH]c3c2)c1 | -14.2% |
| Cc1cccc(NC(=O)NC(=S)NC(=O)c2ccccc2)c1 | 80.2% (active) |
| COc1ccc2[nH]c(=O)c(C3c4cc(OC)c(OC)cc4CCN3C(=O)c3ccco3)cc2c1 (configuration not stated) | -3.2% |
| O=C(c1ccc(F)cc1)N1CCC(n2nnc3ccccc32)CC1 | 111% (active) |
| COc1cccc(CN(C)CC(O)COC(c2ccccc2)c2ccccc2C)c1 (configuration not stated) | -8.7% |
| COCCCNC(=S)N1CCN(c2nc(-c3cccc(OC)c3)cs2)CC1 | 21.1% |
| CC(C)(C)NC(=O)C(=O)NN=C1CCCCCCC1 | 60.6% (active) |
| Cc1cccc(S(=O)(=O)CC(=O)Nc2nc(-c3ccccc3)cs2)c1 | -3.62% |
| O=[N+]([O-])c1ccccc1Nc1ccc(O)cc1 | -30.1% |
| COC(=O)c1sccc1NS(=O)(=O)c1ccc(F)cc1F | 11.9% |
| CCOC(=O)c1c(-c2ccc(-c3ccccc3)cc2)csc1NC(=O)CCC(=O)O | -3.4% |
| CC(C)c1nc2cc(C(=O)NC(C)c3cnn(C)c3)ccc2o1 (configuration not stated) | 20.7% |
| N/C(=N\OC(=O)CCC1CCCCC1)c1ccccn1 | 84.9% (active) |
| S=c1[nH]nc(Nc2ccccc2)s1 | -13.5% |
| CCN(CC)S(=O)(=O)c1ccc2nc(COC(=O)c3n[nH]c4ccccc34)[nH]c2c1 | -12.2% |
| O=C(Nn1c(-c2ccccc2)nc2ccccc2c1=O)c1ccc([N+](=O)[O-])cc1 | -8.82% |
| COc1ccc(S(=O)(=O)N2CCN(c3ccc(F)cc3)CC2)cc1-c1noc(C)n1 | -2.91% |

| Compound | inhibition |
| --- | --- |
| CN1CCN(Cc2c(C(=O)N3CCc4ccccc4C3)nc3ccc(Cl)cn23)CC1 | -6.16% |
| COc1cc(C(=O)OCc2ccc([N+](=O)[O-])cc2)cc(OC)c1OC | -13.3% |
| O=C(/C=C/c1ccco1)NC(=S)Nc1ccccc1Br | 26.6% |
| COc1ccc(NC(=O)C(CC(C)C)NC(=O)C2CCC(C)CC2)cc1 (configuration not stated) | 35.8% |
| CCc1ccccc1NC(=O)CSc1nnc(-c2ccncc2)o1 | 6.43% |
| O=C(CSc1nccc(=O)[nH]1)Nc1ccc(N2CCOCC2)c(Cl)c1 | -5.56% |
| COc1ccc(-c2oc3ncnc(NCCCO)c3c2-c2ccc(OC)cc2)cc1 | -19.7% |
| COC(=O)c1[nH]c2ccc(Br)cc2c1NC(=O)Oc1ccccc1 | 51.9% (active) |
| O=C(N/N=C/c1ccc(Cl)c(Cl)c1)c1ccc2nc[nH]c2c1 | 23.8% |
| Cc1ccc(NC(=O)c2sccc2C)cc1[N+](=O)[O-] | 87.3% (active) |
| COc1ccc(-c2noc(CCCC(=O)NC3CCCC3)n2)cc1OC | -6.44% |
| O=C(NCCc1c[nH]c2ccccc12)C1CCN(Cc2ccc(Br)cc2)CC1 | -4.77% |
| O=C(c1ccc(Cl)c(Cl)c1)N1CCCC1 | -12.2% |
| Cn1c(SCC(=O)N2CCCC2)nnc1-c1ccc2c(c1)OCO2 | 38.6% |
| CCCCC(=O)Nc1nnc(S(=O)(=O)N(C)Cc2ccco2)s1 | 10.1% |
| O=C(Nc1ccc([N+](=O)[O-])cc1)C1CC12CCC2 (configuration not stated) | 76.1% (active) |
| COc1ccc(CNC(=O)c2c[nH]c3c(OC)cc(OC)cc3c2=O)cc1 | -11.7% |
| Cc1ccccc1CN1CCC(C(=O)Nc2ccc(Oc3cccnc3)cc2)CC1 | -3.91% |
| COc1ccc2c3c(c(=O)oc2c1)C1O[C@](CCCCN2C(=O)c4ccccc4C2=O)(Cc2c1ccc1ccccc21)O3 | inactive |
| CCc1cc2c(=O)n(-c3ccccc3)c(SCC(=O)O)nc2s1 | -7.15% |
| CCn1ccnc1CN(C)C(=O)c1cc(COc2ccc(-n3cncn3)cc2)on1 | 13.3% |
| COc1cccc(CNC(=O)CN(C)S(=O)(=O)c2ccc3c(c2)c(=O)n(C)c(=O)n3C)c1 | 18.4% |
| Cc1cccc(NC(=O)c2ccccc2NC(=O)C(C)(C)C)n1 | -16.5% |
